Values joined by “and” are separate entries in the source; they are usually repeats but may differ in a detail not shown here. Equal values may be shown once. The whole screen tested about 5,500 compounds, of which about 2,000 (36%) were called active. About 18% were inconclusive and are not listed. Cut-off read from the data, not from the text of the source: active = normalized growth mostly below about 0.91 (no sharp cut-off); inconclusive = no clear call, values can overlap the other calls; inactive = mostly above about 0.92. The list shows a part of the results.
Assay: chemical genetic growth profiling, strain panel (AID 1159580);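 note: tested at 20 µM; growth read once vehicle control cultures reached saturation at 30 °C; 1 = growth at the plate median or of vehicle wells; lower values mean less growth of the strain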
Conditions: S. cerevisiae deletion strains, growth OD

Measured: normalized growth

CC(C)c1ccc2c(c1)CCC1[C@](C)(CN)CCC[C@]21C (stereo partly specified)
inactive: locus YAL030W, strain snc1, stronger effect = lower value 1.01 | locus YBL061C, strain skt5, stronger effect = lower value 1.01 | locus YBR009C, strain hhf1, stronger effect = lower value 0.927 | locus YBR023C, strain chs3, stronger effect = lower value 0.947 | locus YBR171W, strain sec66, stronger effect = lower value 1.02 | locus YBR229C, strain ROT2, stronger effect = lower value 0.925 | locus YBR231C, strain swc5, stronger effect = lower value 0.974 | locus YBR279W, strain paf1, stronger effect = lower value 0.976 | locus YCL011C, strain gbp2, stronger effect = lower value 0.942 | locus YCL016C, strain dcc1, stronger effect = lower value 0.952 | locus YCL061C, strain MRC1, stronger effect = lower value 0.983 | locus YCL069W, strain vba3, stronger effect = lower value 1 | locus YCR088W, strain abp1, stronger effect = lower value 1.01 | locus YDL005C, strain med2, stronger effect = lower value 1.03 | locus YDL040C, strain nat1, stronger effect = lower value 1.01 | locus YDR001C, strain nth1, stronger effect = lower value 1.02 | locus YDR137W, strain rgp1, stronger effect = lower value 1.03 | locus YDR159W, strain sac3, stronger effect = lower value 1.02 | locus YDR195W, strain ref2 1.1 | locus YDR297W, strain sur2, stronger effect = lower value 0.992 | locus YDR334W, strain swr1, stronger effect = lower value 1.01 | locus YDR335W, strain msn5, stronger effect = lower value 0.969 | locus YEL003W, strain gim4, stronger effect = lower value 0.927 | locus YEL037C, strain rad23, stronger effect = lower value 1.01 | locus YEL061C, strain CIN8 (second series), stronger effect = lower value 1.01 | locus YER015W, strain faa2, stronger effect = lower value 0.951 | locus YER016W, strain bim1, stronger effect = lower value 1.02 | locus YER111C, strain swi4, stronger effect = lower value 1.03 | locus YGL167C, strain pmr1, stronger effect = lower value 1.01 | locus YGL173C, strain kem1, stronger effect = lower value 0.971 | locus YGL227W, strain vid30, stronger effect = lower value 1.02 | locus YGL240W, strain doc1, stronger effect = lower value 0.959 | locus YGL253W, strain hxk2, stronger effect = lower value 0.973 | locus YHR013C, strain ard1, stronger effect = lower value 0.886 | locus YHR027C, strain rpn1, stronger effect = lower value 1.02 | locus YHR079C, strain IRE1, stronger effect = lower value 0.964 | locus YHR094C, strain hxt1, stronger effect = lower value 0.949 | locus YHR142W, strain chs7, stronger effect = lower value 0.89 | locus YIL125W, strain kgd1, stronger effect = lower value 0.961 | locus YJL092W, strain hpr5, stronger effect = lower value 0.991 | locus YJL095W, strain BCK1 (second series), stronger effect = lower value 0.995 | locus YJL115W, strain asf1, stronger effect = lower value 1.01 | locus YJL129C, strain trk1, stronger effect = lower value 0.954 | locus YJL134W, strain LCB3, stronger effect = lower value 0.987 | locus YJL154C, strain vps35, stronger effect = lower value 1.02 | locus YJL164C, strain tpk1, stronger effect = lower value 0.931 | locus YJR066W, strain TOR1, stronger effect = lower value 0.919
0.108 (active) and 0.995 (inactive): locus YJL095W, strain BCK1, stronger effect = lower value
active: locus YAL013W, strain DEP1, stronger effect = lower value 0.598 | locus YAL021C, strain ccr4, stronger effect = lower value 0.819 | locus YAL026C, strain drs2, stronger effect = lower value 0.0819 | locus YBR021W, strain FUR4, stronger effect = lower value 0.392 | locus YCL029C, strain bik1, stronger effect = lower value 0.652 | locus YDL035C, strain GPR1, stronger effect = lower value 0.253 | locus YDL074C, strain BRE1, stronger effect = lower value 0.45 | locus YDL101C, strain DUN1, stronger effect = lower value 0.199 | locus YDL134C, strain PPH21, stronger effect = lower value 0.486 | locus YDL185W, strain tfp1, stronger effect = lower value 0.88 | locus YDL192W, strain arf1, stronger effect = lower value 0.0814 | locus YDR069C, strain doa4, stronger effect = lower value 0.839 | locus YDR101C, strain arx1, stronger effect = lower value 0.13 | locus YDR150W, strain NUM1, stronger effect = lower value 0.786 | locus YDR162C, strain NBP2, stronger effect = lower value 0.0633 | locus YDR318W, strain mcm21, stronger effect = lower value 0.457 | locus YDR388W, stronger effect = lower value 0.284 | locus YDR392W, strain spt3, stronger effect = lower value 0.5 | locus YDR502C, strain sam2, stronger effect = lower value 0.0848 | locus YEL061C, strain CIN8, stronger effect = lower value 0.65 | locus YER110C, stronger effect = lower value 0.684 | locus YER155C, strain BEM2 (second series), stronger effect = lower value 0.367 | locus YER167W, strain BCK2, stronger effect = lower value 0.661 | locus YFR010W, strain ubp6, stronger effect = lower value 0.811 | locus YGL078C, strain dbp3, stronger effect = lower value 0.906 | locus YGL086W, strain mad1, stronger effect = lower value 0.167 | locus YGL248W, strain PDE1, stronger effect = lower value 0.368 | locus YGR078C, strain PAC10, stronger effect = lower value 0.334 | locus YGR135W, strain pre9, stronger effect = lower value 0.117 | locus YGR229C, strain SMI1, stronger effect = lower value 0.0707 | locus YGR252W, strain gcn5, stronger effect = lower value 0.174 | locus YHR079C, strain IRE1 (second series), stronger effect = lower value 0.646 | locus YHR129C, strain ARP1, stronger effect = lower value 0.701 | locus YHR200W, strain rpn10, stronger effect = lower value 0.162 | locus YIL066C, strain RNR3, stronger effect = lower value 0.34 | locus YIL073C, strain SPO22, stronger effect = lower value 0.147 | locus YIR030C, strain dcg1, stronger effect = lower value 0.19 | locus YJL166W, strain qcr8, stronger effect = lower value 0.894 | locus YJL168C, strain set2, stronger effect = lower value 0.714 | locus YJL187C, strain SWE1 (second series), stronger effect = lower value 0.243 | locus YJR043C, strain POL32, stronger effect = lower value 0.635 | locus YJR075W, strain HOC1, stronger effect = lower value 0.392
0.183 (active) and 0.967 (inactive): locus YHR030C, strain SLT2, stronger effect = lower value
